Measured values reported in PubChem BioAssay (Tox21).
Where “and” joins values, the source holds several entries; their conditions need not be identical. Equal entries are not always repeated. Results filed as inconclusive are left out. Calls of active or inactive are those of the source. The call rests on the fitted dose curve; in most records, active means well fitted curve in the direction sought with a large enough effect in the repeat runs; inconclusive means weak or mixed curves; inactive means no such curve, though single readings can be large; an effect the other way counts as inactive or inconclusive.

Columns and labels:
[1] = qHTS RealTime-Glo MT Cell Viability Assay in HEK293 cells - 16 hour (AID 1224872); further: nearly all actives have a fitted effect of over 50% in size; further: potency means the concentration at half of the fitted maximal effect
Outline: (§1)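 HEK293 cells seeded with NanoLuc/prosubstrate reagent, rested 5 h at 37 C, then dosed and kept at 37 C up to 40 h. Nonlytic real-time luminescence from viable cells read at 0, 8, 16, 24, 32 and 40 h.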

[2] = qHTS RealTime-Glo MT Cell Viability Assay in HepG2 cells - 8 hour (AID 1224873); further: nearly all actives have a fitted effect of over 55% in size; further: potency means the concentration at half of the fitted maximal effect
Outline: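 HepG2 cells mixed with RealTime-Glo MT reagents (NanoLuc plus cell-permeant prosubstrate) were seeded at 600 cells/well, incubated 5 h at 37 C/5% CO2, then pinned with compounds in DMSO; nonlytic luminescence tracked viability during 40 h treatment.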

[3] = qHTS RealTime-Glo MT Cell Viability Assay in HEK293 cells - 40 hour (AID 1224874); details: RealTime-Glo luminescence; max response: active compounds read low; further: nearly all actives have a fitted effect of over 50% in size; further: potency means the concentration at half of the fitted maximal effect
Outline: (§2)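 Cells were seeded together with NanoLuc luciferase and a prosubstrate that viable cells reduce to a luciferase substrate. After a 5 h incubation at 37 C/5% CO2, compounds were added and luminescence was measured repeatedly during 40 h of treatment.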

[4] = A CellTox Green Cytotoxicity Assay to monitor cytotoxicity in HEK293 cells - 24 hour (AID 1224875); further: nearly all actives have a fitted effect of over 45% in size; further: potency means the concentration at half of the fitted maximal effect
Outline: (§3)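 Nonlytic real-time cytotoxicity: HEK293 + CellTox Green reagent plated, 5 h preincubation, pintool compound addition (23 nL in DMSO), 37 C for 40 h, fluorescence measured at successive time points.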

[5] = A CellTox Green Cytotoxicity Assay to monitor cytotoxicity in HepG2 cells - 16 hour (AID 1224876); further: nearly all actives have a fitted effect of over 45% in size; further: potency means the concentration at half of the fitted maximal effect
Outline: (§4)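 Read-out is fluorescence of a cyanine dye excluded from live cells that stains DNA of dead HepG2 cells, with signal proportional to cytotoxicity. Plates were read at 0, 8, 16, 24, 32 and 40 h after compound addition.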

[6] = qHTS RealTime-Glo MT Cell Viability Assay in HepG2 cells - 32 hour (AID 1224877); further: nearly all actives have a fitted effect of over 55% in size; further: potency means the concentration at half of the fitted maximal effect
Outline: (§5)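 HepG2 cells (600/well) were dispensed with RealTime-Glo reagents, incubated 5 h at 37 °C, then treated with compounds in DMSO for up to 40 h. Nonlytic NanoLuc luminescence reflecting viable cells was read at each stated time point.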

[7] = A CellTox Green Cytotoxicity Assay to monitor cytotoxicity in HepG2 cells - 24 hour (AID 1224878); further: nearly all actives have a fitted effect of over 45% in size; further: potency means the concentration at half of the fitted maximal effect
Outline: as §4

[8] = A CellTox Green Cytotoxicity Assay to monitor cytotoxicity in HepG2 cells - 40 hour (AID 1224879); further: nearly all actives have a fitted effect of over 40% in size; further: potency means the concentration at half of the fitted maximal effect
Outline: as §4

[9] = qHTS RealTime-Glo MT Cell Viability Assay in HEK293 cells - 0 hour (AID 1224880); further: top concentration of the series differs between compounds; nearly all actives have a fitted effect of over 45% in size
Outline: as §2

[10] = A CellTox Green Cytotoxicity Assay to monitor cytotoxicity in HEK293 cells - 32 hour (AID 1224881); further: nearly all actives have a fitted effect of over 40% in size; further: potency means the concentration at half of the fitted maximal effect
Outline: as §3

[11] = A CellTox Green Cytotoxicity Assay to monitor cytotoxicity in HepG2 cells - 0 hour (AID 1224882); further: nearly all actives have a fitted effect of over 35% in size
Outline: as §4

[12] = A CellTox Green Cytotoxicity Assay to monitor cytotoxicity in HepG2 cells - 32 hour (AID 1224883); further: nearly all actives have a fitted effect of over 50% in size; further: potency means the concentration at half of the fitted maximal effect
Outline: as §4

[13] = A CellTox Green Cytotoxicity Assay to monitor cytotoxicity in HEK293 cells - 8 hour (AID 1224884); further: nearly all actives have a fitted effect of over 35% in size; further: potency means the concentration at half of the fitted maximal effect
Outline: as §3

[14] = qHTS RealTime-Glo MT Cell Viability Assay in HepG2 cells - 16 hour (AID 1224885); further: nearly all actives have a fitted effect of over 50% in size; further: potency means the concentration at half of the fitted maximal effect
Outline: as §5

[15] = qHTS RealTime-Glo MT Cell Viability Assay in HEK293 cells - 24 hour (AID 1224886)
Outline: as §1

[16] = qHTS RealTime-Glo MT Cell Viability Assay in HEK293 cells - 8 hour (AID 1224887); further: nearly all actives have a fitted effect of over 50% in size; further: potency means the concentration at half of the fitted maximal effect
Outline: as §2

[17] = A CellTox Green Cytotoxicity Assay to monitor cytotoxicity in HEK293 cells - 16 hour (AID 1224888); further: nearly all actives have a fitted effect of over 35% in size; further: potency means the concentration at half of the fitted maximal effect
Outline: as §3

[18] = qHTS RealTime-Glo MT Cell Viability Assay in HepG2 cells - 0 hour (AID 1224889); further: nearly all actives have a fitted effect of over 50% in size
Outline: as §5

[19] = A CellTox Green Cytotoxicity Assay to monitor cytotoxicity in HepG2 cells - 8 hour (AID 1224890); further: nearly all actives have a fitted effect of over 45% in size; further: potency means the concentration at half of the fitted maximal effect
Outline: as §4

[20] = qHTS assay to identify small molecule antagonists of the estrogen receptor alpha (ER-alpha) signaling pathway using the BG1 cell line in the presence of 0.1 nM 17-beta-estradiol - cell viability counter screen (AID 1259241); further: nearly all actives have a fitted effect of over 40% in size
Outline: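 Cells were plated and left 24 hr, compounds in DMSO were pinned in, 17beta-estradiol was added to 0.1 nM final, and after 22 hr CellTiter-Fluor reagent was added for 30 min before fluorescence was read.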
On the % scale 0 is the no-effect control and ±100 the full control effect.

Cc1cccc(C(=O)O)c1O
inactive: Potency [1] | Potency [2] | max response [3] 6.77% | Potency [4] | Potency [5] | Potency [6] | Potency [7] | Potency [8] | Potency [9] | Potency [10] | Potency [11] | Potency [12] | Potency [13] | Potency [14] | Potency [15] | Potency [16] | Potency [17] | Potency [18] | Potency [19] | Potency [20]

CCCCCC/C=C\CCCCCCCC(=O)O
inactive: Potency [1] | Potency [2] | max response [3] -4.29% | Potency [4] | Potency [5] | Potency [6] | Potency [7] | Potency [8] | Potency [9] | Potency [10] | Potency [11] | Potency [12] | Potency [13] | Potency [14] | Potency [15] | Potency [16] | Potency [17] | Potency [18] | Potency [19] | Potency [20]

C#C[C@]1(O)CC[C@H]2[C@@H]3[C@H](C)CC4=C(CCC(=O)C4)[C@H]3CC[C@@]21C
inactive: Potency [1] | Potency [2] | max response [3] -25.5% | Potency [4] | Potency [5] | Potency [6] | Potency [7] | Potency [8] | Potency [9] | Potency [10] | Potency [11] | Potency [12] | Potency [13] | Potency [14] | Potency [15] | Potency [16] | Potency [17] | Potency [18] | Potency [19] | Potency [20]

O=C(O)c1cc(=O)c2ccccc2o1
inactive: Potency [1] | Potency [2] | max response [3] 1.84% | Potency [4] | Potency [5] | Potency [6] | Potency [7] | Potency [8] | Potency [9] | Potency [10] | Potency [11] | Potency [12] | Potency [13] | Potency [14] | Potency [16] | Potency [17] | Potency [18] | Potency [19] | Potency [20]

OC[C@@H](O)[C@@H](O)CO
inactive: Potency [1] | Potency [2] | max response [3] 7.59% | Potency [4] | Potency [5] | Potency [6] | Potency [7] | Potency [8] | Potency [9] | Potency [10] | Potency [11] | Potency [12] | Potency [13] | Potency [14] | Potency [16] | Potency [17] | Potency [19]

O=C(/C=C/c1ccc(O)c(O)c1)O[C@@H](C(=O)O)[C@@H](OC(=O)/C=C/c1ccc(O)c(O)c1)C(=O)O
inactive: Potency [1] | Potency [2] | max response [3] 1.33% | Potency [4] | Potency [5] | Potency [6] | Potency [7] | Potency [8] | Potency [9] | Potency [10] | Potency [11] | Potency [12] | Potency [13] | Potency [14] | Potency [15] | Potency [16] | Potency [17] | Potency [19] | Potency [20]

CC(C)OC(=O)C(O)(CC(=O)O)CC(=O)O
inactive: Potency [1] | Potency [2] | max response [3] 1.68% | Potency [4] | Potency [5] | Potency [6] | Potency [7] | Potency [8] | Potency [9] | Potency [11] | Potency [12] | Potency [13] | Potency [14] | Potency [15] | Potency [16] | Potency [17] | Potency [18] | Potency [19]

CCCCCCCCCCCCCCCC[N+](C)(C)CC
active: Potency [1] 21.9 µM and 6.74 µM | Potency [2] 55.1 µM | Potency [3] 4.38 µM and 3.38 µM | Potency [4] 43.8 µM and 23.9 µM | Potency [5] 49.1 µM and 23.9 µM | Potency [6] 21.9 µM and 21.3 µM | Potency [7] 24.6 µM and 21.3 µM | Potency [8] 15.5 µM and 19 µM | Potency [10] 39 µM and 21.3 µM | Potency [12] 17.4 µM and 19 µM | Potency [13] 55.1 µM and 23.9 µM | Potency [14] 49.1 µM and 23.9 µM | Potency [16] 21.9 µM | Potency [17] 55.1 µM | Potency [19] 55.1 µM and 19 µM
inactive: Potency [9] | Potency [11] | Potency [18] | Potency [20]

OC1CCCc2ccccc21 (stereo not drawn)
inactive: Potency [1] | Potency [2] | max response [3] -0.638% | Potency [4] | Potency [5] | Potency [6] | Potency [7] | Potency [8] | Potency [9] | Potency [11] | Potency [12] | Potency [13] | Potency [14] | Potency [15] | Potency [16] | Potency [18] | Potency [19] | Potency [20]

OC1CCC(C2CCCCC2)CC1 (stereo not drawn)
inactive: Potency [1] | Potency [2] | max response [3] -6.69% | Potency [4] | Potency [6] | Potency [10] | Potency [11] | Potency [13] | Potency [14] | Potency [15] | Potency [16] | Potency [17] | Potency [18] | Potency [19] | Potency [20]
active: Potency [7] 43.6 µM

CC/C=C\CCCCCO
inactive: Potency [1] | Potency [2] | max response [3] 9.87% | Potency [4] | Potency [5] | Potency [6] | Potency [9] | Potency [10] | Potency [11] | Potency [13] | Potency [14] | Potency [15] | Potency [16] | Potency [17] | Potency [18] | Potency [19] | Potency [20]
